Reference: PubChem BioAssay
Calls of active or inactive are those of the source.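 The calls were made as follows, unless noted: active = inhibition above 20% together with a positive visual image hit; inconclusive = visual image hit but inhibition not above 20%; inactive = no visual image hit.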

Assay: inhibitors of TNFa-induced NFkB p65 translocation, primary screen, imaging, HUVEC, MLSMR starter and 10KST1 sets (AID 438);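 also: compound added about 3h40 before a 20 min TNFalpha stimulation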;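 as to inhibition: signal is the nuclear over cytoplasmic p65 intensity ratio per well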
Details: HUVEC TNFa-induced p65 nuclear translocation; cell count: measured here: nuclei count (cytotoxicity indicator), at 2.08 µM; inhibition: at 2 µM, stronger effect = higher value, 0% TNFa-plus-vehicle, 100% no-TNFa wells
For CCCCNc1cc(C)oc(=O)c1C(C)=O, the cell count was 590 and the inhibition was 10.2% (inactive). In the case of COc1ccc2c(c1)C(=O)N(c1ccccc1OC)C(=O)C2, the cell count is reported as 320 and the inhibition is reported as -3.9% (inactive). In the case of Cc1ccc(S(=O)(=O)NCC(=O)N(CC(=O)NC2CCCCC2)Cc2ccco2)cc1, the inhibition is reported as 8.1% (inactive) and the cell count is reported as 294. With CN(C)/C=C1\N=C(c2ccc3c(c2)OCO3)OC1=O the inhibition was 15.8% (inactive) and the cell count was 462. With CCc1ccccc1NC(=O)CCc1nc(-c2ccc(C)cc2)no1 the inhibition was -1% (inactive) and the cell count was 415. For COc1ccc(CNC(=O)c2cnc3n(c2=O)CCS3)cc1, the inhibition was -6.4% (inactive) and the cell count was 591. In the case of CCOC(=O)Cc1csc(NC(=O)CSc2nnc(C)n2C)n1, the inhibition is reported as 3.3% (inactive) and the cell count is reported as 585. With NC(=O)NC(c1ccccc1)c1ccccc1F (stereo not given) the cell count was 565 and the inhibition was -4.8% (inactive). For O=C(NCCN1CCOCC1)NC1(C(F)(F)F)Oc2ccc(Cl)cc2O1 (stereo not given), the cell count was 457 and the inhibition was 16.3% (inactive). With CCOc1ccc(Cn2nnc(C(=O)NCc3ccc(OC)cc3)c2N)cc1 the inhibition was -1.3% (inactive) and the cell count was 509. For CC(=O)Nc1cccc(Oc2nc(C)cc(C)c2C#N)c1, the cell count was 950 and the inhibition was 4% (inactive). With O=P1(O)C=C(c2ccccc2)NC(c2ccccc2)=C1 the cell count was 405 and the inhibition was 3.4% (inactive). With Cc1cc2ccccc2c(=O)n1CC(=O)N(C)c1ccc(F)cc1 the cell count was 629 and the inhibition was -4.7% (inactive). For COCCN(Cc1cc2cc3c(cc2n2nnnc12)OCO3)C(=O)c1ccccc1F, the cell count was 271 and the inhibition was 10.7% (inactive). With c1coc(CN(Cc2cccs2)Cc2nnnn2C2CCCCC2)c1 the cell count was 394 and the inhibition was -10.4% (inactive). For c1ccc(-c2nn3c(Cn4nnc5ccccc54)nnc3s2)nc1, the cell count was 574 and the inhibition was 2.1% (inactive). For O=C(CSCc1cccs1)N1CCCC1, the cell count was 228 and the inhibition was 3.9% (inactive). For CCOc1ccccc1-n1c(SCC(=O)NC(C)CC)nnc1-c1ccoc1C (stereo not given), the inhibition was -2.4% (inactive) and the cell count was 608. For CCOC(=O)N1CCC(n2c(=S)[nH]c3cc(OC)c(OC)cc3c2=O)CC1, the cell count was 471 and the inhibition was 4.8% (inactive). With Cc1ccc(Cn2c(SCCN3CCCCC3)nc3c2c(=O)[nH]c(=O)n3C)cc1 the cell count was 575 and the inhibition was -6.4% (inactive). With Cc1ccc(Cn2ccc(NC(=O)c3cc(-c4cccs4)on3)n2)cc1 the inhibition was 0.9% (inactive) and the cell count was 407. In the case of Cc1nnc(N2C(=O)C(O)=C(C(=O)c3ccco3)C2c2ccc(F)cc2)s1 (stereo not given), the cell count is reported as 881 and the inhibition is reported as 4.6% (inactive). With COC(=O)c1cc(=O)nc2sc(-c3cccs3)nn12 the cell count was 349 and the inhibition was 5.5% (inactive). With CCN(CC)CCCNc1oc(-c2cccc(Cl)c2)nc1C#N the inhibition was -11.9% (inactive) and the cell count was 729. For Cn1c(SCC(=O)O)nnc1C1CCCCC1, the cell count was 396 and the inhibition was 1.6% (inactive). For CC1CCN(C(=O)CSc2nnc(-c3ccc(S(=O)(=O)N4CCOCC4)cc3)n2C)CC1, the inhibition was 3.5% (inactive) and the cell count was 446. For COCCn1nnnc1C(c1cccs1)N1CCN(c2cc(C)ccc2C)CC1 (stereo not given), the cell count was 203 and the inhibition was 11.4% (inactive). In the case of CC1CCc2nn(CC(=O)NCCN3CCOCC3)cc2C1 (stereo not given), the inhibition is reported as 4% (inactive) and the cell count is reported as 605. In the case of CCOC(=O)c1c(C)[nH]c(C(=O)Cn2c(=O)c3c(ncn3CC)n(Cc3ccccc3)c2=O)c1C, the inhibition is reported as 4% (inactive) and the cell count is reported as 752. With COc1cccc(C(=O)Nc2cc(C)c3c(=O)oc4ccccc4c3n2)c1 the cell count was 526 and the inhibition was 0.3% (inactive). In the case of O=C(CN1C(=O)COc2ccccc21)N(Cc1cccnc1)Cc1ccccc1F, the inhibition is reported as -2.9% (inactive) and the cell count is reported as 661. With O=c1c2ccccc2c(/C=N/n2cnnc2)c(O)n1-c1ccccc1 the cell count was 408 and the inhibition was -1.9% (inactive). For COCCNC(=O)C1CCCN(c2ncccn2)C1 (stereo not given), the inhibition was 7.5% (inactive) and the cell count was 648. For COc1ccc(CNc2nc(NCc3ccc(OC)cc3)n(S(C)(=O)=O)n2)cc1, the cell count was 292 and the inhibition was -0.9% (inactive). For O=C(CSc1nnc2c3cc(F)ccc3nc(-c3ccccc3)n12)N1CCOCC1, the cell count was 597 and the inhibition was 4.9% (inactive). In the case of CSc1nc(N)nc(SCCS(=O)(=O)c2ccc(Cl)cc2)c1C#N, the cell count is reported as 401 and the inhibition is reported as 2.8% (inactive). With CCOC(=O)c1sc2nc(NC(=O)C3CCCCC3)sc2c1C the cell count was 570 and the inhibition was -0.8% (inactive). With CC(C)(C)OC(=O)NCCc1nnc(SCC(=O)c2ccc(Cl)cc2)o1 the cell count was 282 and the inhibition was -3.2% (inactive). In the case of Cc1nc2ccc(C(=O)c3ccccc3)cc2[nH]1, the inhibition is reported as 7.2% (inactive) and the cell count is reported as 411. In the case of CCOC(=O)c1ccc(NC(=O)CSCc2ccco2)cc1, the inhibition is reported as -1.5% (inactive) and the cell count is reported as 680.

Assay: reduction of polyQ htt aggregates in cells – imaging, exon1htt(103Q)mCFP cells, high-content imaging, primary screen (AID 483;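 active = visual image review flags a hit and inhibition of aggregation exceeds 20%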;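 also: compound exposure lasted 3 days before fixation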;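 as to nuclei count: percent of the per-plate median nuclei count of sample wells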)
Details: exon1htt(103Q)mCFP cell line, aggregate imaging, at 2 µM; inhibition of aggregation: stronger effect = higher value; nuclei count: measured here: cell count, toxicity
With CCCCNc1cc(C)oc(=O)c1C(C)=O the nuclei count was 97.3% and the inhibition of aggregation was 11.4% (inactive). For COc1ccc2c(c1)C(=O)N(c1ccccc1OC)C(=O)C2, the nuclei count was 80.8% and the inhibition of aggregation was -3.2% (inactive). In the case of Cc1ccc(S(=O)(=O)NCC(=O)N(CC(=O)NC2CCCCC2)Cc2ccco2)cc1, the nuclei count is reported as 97.1% and the inhibition of aggregation is reported as 12.7% (inactive). For CN(C)/C=C1\N=C(c2ccc3c(c2)OCO3)OC1=O, the inhibition of aggregation was -17.4% (inactive) and the nuclei count was 104%. With CCc1ccccc1NC(=O)CCc1nc(-c2ccc(C)cc2)no1 the nuclei count was 103% and the inhibition of aggregation was -4% (inactive). With COc1ccc(CNC(=O)c2cnc3n(c2=O)CCS3)cc1 the nuclei count was 97.2% and the inhibition of aggregation was 15.6% (inactive). For CCOC(=O)Cc1csc(NC(=O)CSc2nnc(C)n2C)n1, the nuclei count was 101% and the inhibition of aggregation was 17.4% (inactive). In the case of NC(=O)NC(c1ccccc1)c1ccccc1F (stereo not given), the nuclei count is reported as 99.1% and the inhibition of aggregation is reported as 12.6% (inactive). With O=C(NCCN1CCOCC1)NC1(C(F)(F)F)Oc2ccc(Cl)cc2O1 (stereo not given) the inhibition of aggregation was 11% (inactive) and the nuclei count was 96.4%. For CCOc1ccc(Cn2nnc(C(=O)NCc3ccc(OC)cc3)c2N)cc1, the nuclei count was 72.5% and the inhibition of aggregation was 15.4% (inactive). In the case of CC(=O)Nc1cccc(Oc2nc(C)cc(C)c2C#N)c1, the nuclei count is reported as 111% and the inhibition of aggregation is reported as 0.6% (inactive). With O=P1(O)C=C(c2ccccc2)NC(c2ccccc2)=C1 the nuclei count was 92.3% and the inhibition of aggregation was -6.9% (inactive). With Cc1cc2ccccc2c(=O)n1CC(=O)N(C)c1ccc(F)cc1 the nuclei count was 98% and the inhibition of aggregation was -4.1% (inactive). In the case of COCCN(Cc1cc2cc3c(cc2n2nnnc12)OCO3)C(=O)c1ccccc1F, the inhibition of aggregation is reported as -8.2% (inactive) and the nuclei count is reported as 96.5%. For c1coc(CN(Cc2cccs2)Cc2nnnn2C2CCCCC2)c1, the nuclei count was 119% and the inhibition of aggregation was 26.1% (inactive). With c1ccc(-c2nn3c(Cn4nnc5ccccc54)nnc3s2)nc1 the nuclei count was 103% and the inhibition of aggregation was 3.4% (inactive). In the case of O=C(CSCc1cccs1)N1CCCC1, the nuclei count is reported as 95% and the inhibition of aggregation is reported as -13.9% (inactive). With CCOc1ccccc1-n1c(SCC(=O)NC(C)CC)nnc1-c1ccoc1C (stereo not given) the nuclei count was 105% and the inhibition of aggregation was -1.9% (inactive). In the case of CCOC(=O)N1CCC(n2c(=S)[nH]c3cc(OC)c(OC)cc3c2=O)CC1, the nuclei count is reported as 108% and the inhibition of aggregation is reported as -23.4% (inactive). For Cc1ccc(Cn2c(SCCN3CCCCC3)nc3c2c(=O)[nH]c(=O)n3C)cc1, the nuclei count was 71.5% and the inhibition of aggregation was 5.6% (inactive). For Cc1ccc(Cn2ccc(NC(=O)c3cc(-c4cccs4)on3)n2)cc1, the nuclei count was 96.9% and the inhibition of aggregation was -11.4% (inactive). With Cc1nnc(N2C(=O)C(O)=C(C(=O)c3ccco3)C2c2ccc(F)cc2)s1 (stereo not given) the nuclei count was 122% and the inhibition of aggregation was -4.4% (inactive). With COC(=O)c1cc(=O)nc2sc(-c3cccs3)nn12 the inhibition of aggregation was 4.7% (inactive) and the nuclei count was 100%. With CCN(CC)CCCNc1oc(-c2cccc(Cl)c2)nc1C#N the inhibition of aggregation was -13.5% (inactive) and the nuclei count was 98.2%. With Cn1c(SCC(=O)O)nnc1C1CCCCC1 the inhibition of aggregation was -3.7% (inactive) and the nuclei count was 99.2%. In the case of CC1CCN(C(=O)CSc2nnc(-c3ccc(S(=O)(=O)N4CCOCC4)cc3)n2C)CC1, the nuclei count is reported as 97.2% and the inhibition of aggregation is reported as -5.5% (inactive). In the case of COCCn1nnnc1C(c1cccs1)N1CCN(c2cc(C)ccc2C)CC1 (stereo not given), the nuclei count is reported as 84.8% and the inhibition of aggregation is reported as -9% (inactive). With CC1CCc2nn(CC(=O)NCCN3CCOCC3)cc2C1 (stereo not given) the nuclei count was 94.5% and the inhibition of aggregation was -0.2% (inactive). In the case of CCOC(=O)c1c(C)[nH]c(C(=O)Cn2c(=O)c3c(ncn3CC)n(Cc3ccccc3)c2=O)c1C, the inhibition of aggregation is reported as 8.3% (inactive) and the nuclei count is reported as 88.5%. In the case of COc1cccc(C(=O)Nc2cc(C)c3c(=O)oc4ccccc4c3n2)c1, the nuclei count is reported as 93.9% and the inhibition of aggregation is reported as 9.3% (inactive). With O=C(CN1C(=O)COc2ccccc21)N(Cc1cccnc1)Cc1ccccc1F the inhibition of aggregation was -5.5% (inactive) and the nuclei count was 77.4%. With O=c1c2ccccc2c(/C=N/n2cnnc2)c(O)n1-c1ccccc1 the inhibition of aggregation was -43% (inactive) and the nuclei count was 58.6%. In the case of COCCNC(=O)C1CCCN(c2ncccn2)C1 (stereo not given), the inhibition of aggregation is reported as 5.6% (inactive) and the nuclei count is reported as 100%. In the case of COc1ccc(CNc2nc(NCc3ccc(OC)cc3)n(S(C)(=O)=O)n2)cc1, the nuclei count is reported as 86.3% and the inhibition of aggregation is reported as 26% (inactive). For O=C(CSc1nnc2c3cc(F)ccc3nc(-c3ccccc3)n12)N1CCOCC1, the nuclei count was 104% and the inhibition of aggregation was -0.6% (inactive). For CSc1nc(N)nc(SCCS(=O)(=O)c2ccc(Cl)cc2)c1C#N, the inhibition of aggregation was 24.9% (inactive) and the nuclei count was 95.8%. For CCOC(=O)c1sc2nc(NC(=O)C3CCCCC3)sc2c1C, the inhibition of aggregation was 4.6% (inactive) and the nuclei count was 92.9%. With CC(C)(C)OC(=O)NCCc1nnc(SCC(=O)c2ccc(Cl)cc2)o1 the nuclei count was 77.1% and the inhibition of aggregation was 36.8% (inactive). In the case of Cc1nc2ccc(C(=O)c3ccccc3)cc2[nH]1, the inhibition of aggregation is reported as 18.6% (inactive) and the nuclei count is reported as 69.6%. In the case of CCOC(=O)c1ccc(NC(=O)CSCc2ccco2)cc1, the nuclei count is reported as 108% and the inhibition of aggregation is reported as -9.1% (inactive).
